# Measurements: PubChem BioAssay (NCI)
# Several values for one entry are separate records, joined by “and”; a condition that tells them apart may be missing. Identical values can stand only once. This is part of a sample that, as a whole, favours compounds with a hit. Of some 83,000 tested, about 20% had one in any assay.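 The endpoint reported here, percent growth, reads 100 for growth as untreated, 0 for no net growth and -100 for all cells dead.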 Activity calls are given as the source filed them. How the source made its calls: active means growth percent below 10; inactive means the rest.
# Assays:
# Assay in all cases: NCI-60 one-dose screen, 48 h (100 = growth as untreated, 0 = no growth, -100 = all killed)
# Conditions in all cases: 10 µM unless noted
# [1] = system: BT-549 breast
# [2] = system: MDA-MB-435 melanoma
# [3] = system: SW-620 colon
# [4] = system: MCF7 breast
# [5] = system: HCT-116 colon
# [6] = system: HCC-2998 colon
# [7] = system: KM12 colon
# [8] = system: T-47D breast
Compound,growth [1],growth [2],growth [3],growth [4],growth [5],growth [6],growth [7],growth [8]
CCOC(=O)c1c(C)oc(C)c(C(=O)OCC)c1=O,79.4% (inactive) and 100% (inactive),111% (inactive) and 108% (inactive),104% (inactive) and 98.3% (inactive),97.7% (inactive) and 97.4% (inactive),97% (inactive) and 97.3% (inactive),102% (inactive),114% (inactive) and 117% (inactive),
O=C1OC(Oc2ccc(Br)cc2)(c2ccccc2)c2ccccc21 (stereo not drawn),88.4% (inactive) and 120% (inactive),102% (inactive) and 79.5% (inactive),78.6% (inactive) and 66.5% (inactive),89% (inactive) and 101% (inactive),65.6% (inactive) and 54.6% (inactive),102% (inactive) and 87.3% (inactive),87.7% (inactive) and 76.3% (inactive),
Cc1c(Cl)cccc1NCN1C(=O)c2ccccc2C1=O,106% (inactive),104% (inactive),110% (inactive),97.6% (inactive),116% (inactive),111% (inactive),103% (inactive),
COc1cc(-c2nccc3cc4c(cc23)OCO4)cc(OC)c1OC,,-14.5% (active) and -22.9% (active),,20.9% (inactive) and 16.7% (inactive),18.7% (inactive) and 25.3% (inactive),59.8% (inactive) and 48.4% (inactive),32.3% (inactive) and 25% (inactive),27.6% (inactive) and 31.9% (inactive)
CNc1ccc2nc3ccc(=[N+](C)C)cc-3sc2c1,,-63.5% (active) and -47% (active),,-65.8% (active) and -27.2% (active),-8.61% (active) and -49.3% (active),31.5% (inactive) and 33.6% (inactive),18.2% (inactive) and 14.2% (inactive),-12.4% (active) and -16.3% (active)
CN(C)c1ccc2nc3ccc(N)cc3[n+](-c3ccccc3)c2c1,27.5% (inactive),4.97% (active) and -49.2% (active),20.8% (inactive) and -13.9% (active),3.88% (active) and -17.2% (active),9.48% (active) and 5.93% (active),14.6% (inactive) and 51.9% (inactive),15.7% (inactive) and 24.2% (inactive),
NC(=S)NS(=O)(=O)c1ccc(N)cc1,,104% (inactive),,101% (inactive),101% (inactive),106% (inactive),110% (inactive),108% (inactive)
CN1C(=O)C(N=Nc2ccc([N+](=O)[O-])cc2)SC1=S (stereo not drawn),71% (inactive) and 67.8% (inactive),75.8% (inactive) and 85.4% (inactive),49% (inactive) and 60.3% (inactive),82.4% (inactive) and 68.8% (inactive),61.7% (inactive) and 70.5% (inactive),-0.382% (active),48.2% (inactive) and 52.8% (inactive),
CCN(CC)CCOc1ccc(/C=N/Nc2nc3c([nH]2)c(=O)n(C)c(=O)n3C)cc1,105% (inactive) and 96.1% (inactive),104% (inactive) and 105% (inactive),,81.5% (inactive) and 74.6% (inactive),98.3% (inactive) and 103% (inactive),102% (inactive) and 111% (inactive),109% (inactive) and 106% (inactive),
Clc1c(Cl)c(Cl)c2nn(C3CCCO3)nc2c1Cl (stereo not drawn),,,,15.9% [100 µM] (inactive) and -100% [100 µM] (active),,,,
N#CC1(C#N)C2CCCCC23OC(=N)C1(C#N)C(c1ccccc1)O3 (stereo not drawn),,,,-47% [100 µM] (active),,,,
c1ccc(N(c2ccccc2)c2ccccc2)cc1,106% (inactive),104% (inactive),,117% (inactive),99.6% (inactive),111% (inactive),105% (inactive),
CC(C)Cc1ccc(C(C)C(=O)NCc2ccc(Cn3c(=O)sn(CCCI)c3=O)cc2)cc1 (stereo not drawn),89.9% (inactive) and -81.9% (active),93% (inactive) and -72.6% (active),,31.7% (inactive) and -61.4% (active),82% (inactive) and -72.9% (active),91.5% (inactive) and -69.2% (active),99.2% (inactive) and -36.7% (active),
